We go through 14 molecules from PubChem BioAssay (NCI).

Compounds without any hit were thinned out: in the full panel of roughly 83,000, 20% have a hit.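 96-well plates, one dose, 48 hours. Percent growth reported; active if below 10.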 Unmarked numbers belong to inactive results. The source made the active and inactive calls.

What all share (assay): NCI-60 one-dose screen, 48 h (100 = growth as untreated, 0 = no growth, -100 = all killed)
Conditions in all cases: 10 µM unless noted

Assay [1] deals with NCI-H23 lung.
For assay [2], the system named is NCI-H226 lung.
The test system of assay [3] is NCI-H322M lung.
The test system of assay [4] is HOP-62 NSCLC.
Assay [5] deals with NCI-H460 lung.
The subject of assay [6] is HOP-92 NSCLC.
Assay [7] deals with NCI-H522 lung.
Assay [8] relates to A549/ATCC NSCLC.
For assay [9], the system named is 786-0 renal.
Assay [10] concerns COLO 205 colon.
The subject of assay [11] is DU-145 prostate.
Assay [12] deals with K-562 leukemia.
For assay [13], the system named is MALME-3M melanoma.
The subject of assay [14] is MDA-MB-231 breast.
For assay [15], the system named is RXF 393 renal.
Assay [16] has as its system SF-268 CNS.
The subject of assay [17] is SF-295 CNS.
Assay [18] deals with SF-539 CNS.
Assay [19] concerns UACC-257 melanoma.
The test system of assay [20] is M14 melanoma.

`COc1nc2ccc(C)cc2cc1-c1nc2c(cnn2-c2ccc(Br)cc2)c(=O)[nH]1`: the growth is 44.9% in [1]; 57.5% in assay [2]; 72.7% in [3]; 45.5% in assay [4]; 27.1% in assay [5]; 51.6% in assay [6]. For the same molecule, the growth in assay [7] was 3.48% (active); in [8], 57.7%; in [9], 41.5%; in assay [10], 74.2%; in [11], 53.4%; in assay [12] it was 16%. Besides, the growth was 73% in assay [13]; 76.1% in assay [14]; 15.9% in assay [15]; 49.6% in [16]; 26.7% in assay [17]; 12.1% in assay [18]. The growth in assay [19] is 47.4%; in assay [20] it was 27.7%.
In the case of `CC(=O)Oc1ccccc1C(=O)N=C1[Se]CCCN1C(=O)c1ccccc1OC(C)=O`, the growth is 6.41% (active) in [1]; -19.1% (active) in assay [2]; -5.61% (active) in [3]; 17.7% in assay [4]; 5.16% (active) in assay [5]; -10.3% (active) in assay [6]. Besides, the growth in assay [7] was 73.3%; in assay [8], 77.9%; in assay [9], 95.9%; in assay [10], 114%; in assay [11] it was 15.8%; in assay [12], 32.1%. Further, the growth in [13] was -27.1% (active); in assay [14] it was -57.6% (active); in [15] it was 6.8% (active); in assay [16], -14.1% (active); in assay [17], 17.5%; in [18] it was -42.5% (active). The growth in assay [19] was 57.4%; in [20], -10.4% (active).
Consider `Cc1nc(NC(=O)COc2ccc(/C=C3\Cc4ccc(Cl)cc4C3=O)cc2)sc1C`, for which the growth in assay [1] was 100%; in [2], 99.2%; in assay [3], 183%; in [4], 102%; in assay [5] it was 101%; in assay [6], 88.9%. Besides, the growth was 78.9% in assay [7]; 105% in assay [8]; 103% in [9]; 120% in assay [10]; 112% in assay [11]; 106% in assay [12]. The growth in assay [13] was 238%; in assay [14], 93.7%; in assay [15], 135%; in [16], 119%; in assay [17], 110%; in [18], 101%. For the same molecule, the growth in [19] was 110%; in assay [20], 114%.
On to `C=C1C(=O)O[C@H]2[C@H]1CC/C(COC(=O)NCCOCCOCC(=O)Nc1ccc(OC)c(C(N)=O)c1O)=C\CC[C@@]1(C)O[C@@H]21`, for which the growth was 78.5% in [1]; 89.8% in assay [2]; 96.9% in assay [3]; 84% in assay [4]; 95.8% in assay [5]; 24.2% in [6]. Moreover, the growth is -11% (active) in [7]; 84.1% in assay [8]; 62.1% in [9]; 8% (active) in assay [10]; 76.9% in [11]; 25.6% in assay [12]. In addition, the growth was 62.1% in [13]; 52% in assay [14]; -9.54% (active) in assay [15]; 81.9% in [16]; 97.7% in [17]; 37% in assay [18]. The growth in assay [19] is 57.1%; in [20], 60.4%.
Turning to `CCOC(=O)/C=C1\S/C(=N\Nc2ccc([N+](=O)[O-])cc2[N+](=O)[O-])N(Cc2ccccc2)C1=O`, the growth in [1] is 76.8%; in [2], 93.1%; in assay [3] it was 97.9%; in assay [4] it was 103%; in assay [5], 93.1%; in assay [6] it was 71.5%. For the same molecule, the growth was 68.6% in [7]; 93.2% in assay [8]; 91.2% in assay [9]; 99.1% in assay [10]; 81.4% in [11]; 54.7% in [12]. In addition, the growth was 93.1% in assay [13]; 84.9% in [14]; 78% in [15]; 89.7% in assay [16]; 95.1% in assay [17]; 99.6% in [18]. Further, the figures for the growth in [19] and in assay [20] were 90.1% and 100%, respectively.
Take `Cc1cc(O)c(C2=NN(c3ccc(S(N)(=O)=O)cc3)C(/C=C/c3ccccc3)C2)cc1Cl` (stereo not given): the growth is 22.3% in assay [1]; 33.7% in [2]; 57.5% in assay [3]; 17.6% in assay [4]; 35.3% in [5]; 29.6% in [6]. Further, the growth is 31.9% in [7]; 46.6% in [8]; 7.75% (active) in assay [9]; 65.2% in assay [10]; 36.4% in [11]; 31.2% in [12]. For the same molecule, the growth in assay [13] is 24.6%; in assay [14], 47.7%; in [15] it was 30%; in assay [16] it was 24.1%; in assay [17], 38.5%; in [18], 13.4%. The growth in [19] is 64.6%; in assay [20] it was 29.8%.
With `COC(=O)/C=C1\S/C(=N\Nc2ccc([N+](=O)[O-])cc2[N+](=O)[O-])N(C2CCCCC2)C1=O`, the growth in [1] was 60%; in assay [2], 80.7%; in [3], 99.3%; in assay [4] it was 86.8%; in [5] it was 35.1%; in assay [6], 8.36% (active). In addition, the growth in [7] is 43.6%; in assay [8], 87.6%; in [9], 61.1%; in [10], 42.5%; in assay [11], 44.2%; in assay [12], 17.8%. In addition, the growth in [13] was 87.5%; in assay [14] it was 59.8%; in assay [15], 62%; in assay [16] it was 71%; in assay [17], 77.1%; in assay [18], 69.2%. In addition, the growth in [19] was 80.1%; in assay [20], 78.1%.
As to `Cc1cccc2c3c(sc12)C(c1ccc(Cl)cc1)C(C#N)=C(/N=C/c1ccc(Cl)cc1)O3` (stereo not given), the growth in [1] was 27.2%; in assay [2], 18%; in [3], 49.9%; in [4], 42%; in assay [5] it was 6.47% (active); in [6] it was 96.5%. Besides, the growth in assay [7] is 22.8%; in assay [8], 30.9%; in assay [9] it was 31.9%; in assay [10], 0.544% (active); in [11] it was 20.1%; in [12], 8.84% (active). Also, the growth in assay [13] was 56.6%; in assay [14], 28.5%; in assay [15] it was -15.3% (active); in assay [16], 44.6%; in assay [17], 1.19% (active); in [18], -13.7% (active). Besides, the values for the growth in [19] and in assay [20] were 65.1% and 4.4% (active), respectively.
For `COc1cc(C)c(Cc2cnc(N)nc2N)cc1OC`, the growth in assay [1] is 101%; in assay [2] it was 93.9%; in assay [3], 103%; in [4], 97.1%; in assay [5], 111%; in assay [6], 88.9%. The growth was 95.9% in assay [7]; 103% in [8]; 103% in assay [9]; 117% in assay [10]; 120% in [11]; 110% in [12]. Also, the growth in assay [13] was 99.3%; in [14] it was 109%; in assay [15], 123%; in [16], 108%; in assay [17], 103%; in [18] it was 98.6%. Besides, the growth is 111% in assay [19] and 105% in assay [20].
As to `O=C1c2cccc3cccc(c23)C(=O)N1Nc1nc(N2CCOCC2)nc(N2CCN(c3ccccc3)CC2)n1`, the growth in assay [1] was 64%; in [2], 57.5%; in assay [3], 65.5%; in assay [4], 46.3%; in assay [5], 28.8%; in [6], 7.52% (active). Also, the growth in [7] is 29.9%; in assay [8] it was 53.1%; in assay [9], 65.6%; in assay [10] it was 3.51% (active); in [11], 55%; in [12], 18.4%. Moreover, the growth in [13] is 21.7%; in assay [14] it was 56.3%; in assay [15] it was 30.9%; in [16], 53.8%; in assay [17] it was 20.6%; in assay [18], 50.2%. Further, the growth in assay [19] was 71.8%; in assay [20], 19.4%.
For the molecule `CN1CCN(c2ccc(-c3cc4c(Nc5ccc(F)c(Cl)c5)ncnn4c3)cn2)CC1`, the growth was 102% in [1]; 97.7% in [2]; 74.7% in [3]; 106% in assay [4]; 16.1% in assay [5]; 107% in assay [6]. Further, the growth in assay [7] is 98.6%; in [8], 85.2%; in assay [9] it was 100%; in [10] it was 105%; in assay [11] it was 58.1%; in [12], 11.7%. Further, the growth in [13] is 50.3%; in assay [14], 77.3%; in assay [15] it was 101%; in assay [16] it was 98.7%; in assay [17], 103%; in assay [18], 68%. The growth in assay [19] is 105%; in assay [20], 83.8%.
Turning to `O=C1NC(=O)C(Cn2cnc3ccccc32)N1` (stereo not given), the growth in assay [1] was 98.4%; in [2], 103%; in assay [3], 99%; in assay [4] it was 102%; in [5] it was 101%; in [6], 97.4%. In addition, the growth in [7] is 95.9%; in assay [8], 97.8%; in assay [9], 99.2%; in assay [10] it was 107%; in assay [11], 110%; in assay [12], 106%. Also, the growth in [13] is 103%; in assay [14], 103%; in [15] it was 114%; in assay [16] it was 100%; in assay [17], 104%; in assay [18], 96.4%. The growth is 101% in [19] and 103% in assay [20].
Consider `O=c1c2cc(F)ccc2sc2c(N3CCNCC3)nc3ccccc3c12`, for which the growth in assay [1] is 68.8%; in assay [2], 88%; in assay [3] it was 60.3%; in assay [4], 61.4%; in [5] it was -76.4% (active); in [6], 36.8%. Moreover, the growth in assay [7] was 39.3%; in assay [8] it was 34.4%; in assay [9] it was 65.7%; in assay [10] it was -49.6% (active); in assay [11], -31.5% (active); in [12], -38.2% (active). Besides, the growth in assay [13] was 84.8%; in assay [14] it was -29.1% (active); in assay [15], 58.1%; in assay [16] it was 55.1%; in [17] it was 92.1%; in assay [18], 29.8%. The growth in assay [19] was 92.1%; in [20], -52.7% (active).
In the case of `C=C(C)[C@@H]1CC[C@]2(N=C=O)CC[C@]3(C)[C@H](CC[C@@H]4[C@@]5(C)Cc6c([nH]c7ccccc67)C(C)(C)[C@@H]5CC[C@]43C)[C@@H]12`, the growth in assay [1] is 98%; in assay [2], 90.5%; in assay [3] it was 88.4%; in assay [4] it was 89%; in assay [5], 39.5%; in [6], 66.2%. Further, the growth was 53.4% in assay [7]; 73.5% in assay [8]; 66.7% in [9]; 65.6% in [10]; 63.2% in assay [11]; 3.74% (active) in assay [12]. The growth in [13] is 101%; in assay [14] it was 68.4%; in [15], 81.6%; in assay [16] it was 80.7%; in [17], 111%; in [18], 89.3%. Also, the growth in [19] was 109%; in assay [20], 70.5%.
